# In ChEMBL document CHEMBL2218924, “A broad activity screen in support of a chemogenomic map for kinase signalling research and drug discovery” (Biochem J, 2013):
# Biological target: Hepatocyte growth factor receptor (Homo sapiens) (UniProt P08581)
# Settings: at 10 µM
# Sequence of Hepatocyte growth factor receptor (Homo sapiens) (P08581 whole entry): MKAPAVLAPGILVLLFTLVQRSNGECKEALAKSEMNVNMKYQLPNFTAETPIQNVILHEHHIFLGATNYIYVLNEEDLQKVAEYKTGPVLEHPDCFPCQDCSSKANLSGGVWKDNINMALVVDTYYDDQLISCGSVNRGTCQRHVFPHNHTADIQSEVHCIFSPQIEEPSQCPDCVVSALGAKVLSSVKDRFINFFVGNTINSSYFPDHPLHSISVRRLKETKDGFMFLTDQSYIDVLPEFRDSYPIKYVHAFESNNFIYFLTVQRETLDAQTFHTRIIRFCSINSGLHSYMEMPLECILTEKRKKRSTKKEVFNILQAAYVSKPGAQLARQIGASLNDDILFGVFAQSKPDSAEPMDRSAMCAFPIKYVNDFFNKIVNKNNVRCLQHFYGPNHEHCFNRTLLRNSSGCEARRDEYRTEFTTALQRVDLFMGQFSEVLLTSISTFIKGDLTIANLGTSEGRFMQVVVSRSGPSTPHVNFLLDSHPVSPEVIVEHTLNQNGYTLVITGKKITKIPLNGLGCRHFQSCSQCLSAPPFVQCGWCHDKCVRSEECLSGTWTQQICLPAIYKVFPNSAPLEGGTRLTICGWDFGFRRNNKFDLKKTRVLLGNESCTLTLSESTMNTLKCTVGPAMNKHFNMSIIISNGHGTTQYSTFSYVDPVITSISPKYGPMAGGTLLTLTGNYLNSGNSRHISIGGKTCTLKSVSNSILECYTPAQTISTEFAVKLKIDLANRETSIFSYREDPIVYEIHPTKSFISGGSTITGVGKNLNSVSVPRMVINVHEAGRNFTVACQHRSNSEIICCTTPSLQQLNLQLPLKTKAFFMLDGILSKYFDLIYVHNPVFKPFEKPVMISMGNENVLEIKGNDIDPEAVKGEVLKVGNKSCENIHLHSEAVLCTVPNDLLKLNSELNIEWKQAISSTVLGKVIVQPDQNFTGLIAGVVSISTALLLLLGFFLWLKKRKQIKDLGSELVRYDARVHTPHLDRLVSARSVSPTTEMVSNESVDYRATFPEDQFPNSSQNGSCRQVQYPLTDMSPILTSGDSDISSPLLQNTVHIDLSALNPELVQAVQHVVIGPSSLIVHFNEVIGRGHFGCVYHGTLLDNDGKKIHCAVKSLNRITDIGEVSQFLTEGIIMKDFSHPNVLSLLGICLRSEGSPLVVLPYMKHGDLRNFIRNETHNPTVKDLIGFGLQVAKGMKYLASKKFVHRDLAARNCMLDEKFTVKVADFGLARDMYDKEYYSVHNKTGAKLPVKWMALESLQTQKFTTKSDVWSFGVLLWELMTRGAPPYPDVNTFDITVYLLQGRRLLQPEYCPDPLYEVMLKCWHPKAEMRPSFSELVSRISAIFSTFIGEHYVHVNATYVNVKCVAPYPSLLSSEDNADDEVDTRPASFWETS
row,SMILES,residual activity [%]
1,CO[C@H]1C[C@@H]2CC[C@@H](C)[C@@](O)(O2)C(=O)C(=O)N2CCCC[C@H]2C(=O)O[C@H]([C@H](C)C[C@@H]2CC[C@@H](O)[C@H](OC)C2)CC(=O)[C@H](C)/C=C(\C)[C@@H](O)[C@@H](OC)C(=O)[C@H](C)C[C@H](C)/C=C/C=C/C=C/1C,105
2,Nc1nc(Nc2ccc(S(N)(=O)=O)cc2)nn1C(=S)Nc1c(F)cccc1F,0
3,O=C1NC(=O)/C(=C\c2ccc3nccnc3c2)S1,94
4,COc1ccc(CNc2nc(N(CCO)CCO)nc3c2ncn3C(C)C)cc1,85
5,COc1ccc(C(=O)Nc2sc3c(c2C(N)=O)CCCC3)cc1OC,110
6,O=C(Nc1cccc(Nc2cc(Nc3cccc(C(F)(F)F)c3)ncn2)c1)C1CC1,75
7,Oc1ccc(Nc2nc(-c3ccc(Cl)cc3)cs2)cc1,110
8,COc1ccc(OC)c2c(=S)c3ccccc3[nH]c12,119
9,O=C1Nc2cc(Br)ccc2/C1=C1/Nc2ccccc2/C1=N\O,97
10,Nc1cccc(-c2cc3c(Oc4cccc(O)c4)ncnc3[nH]2)c1,22
11,Oc1n[nH]c2nnc(-c3c(-c4ccccc4)nn4ccccc34)cc12,113
12,COc1cccc(-c2cc(=O)c3ccccc3o2)c1N,116
13,Cc1nc2cc3nc(-c4cccs4)cnc3cc2n1C,91
14,O=Nc1c(-c2c(O)[nH]c3ccccc23)[nH]c2ccccc12,13
15,O=C1c2ccccc2-[n+]2ccc3c([nH]c4ccccc43)c21,86
16,CNc1cc2c(Nc3cccc(Br)c3)ncnc2cn1,73
17,O=c1cc(-c2cccc3c2Sc2ccccc2S3)oc(N2CCOCC2)c1,120
18,C[C@@H](N)[C@H]1CC[C@H](C(=O)Nc2ccncc2)CC1,131

row,SMILES,residual activity [%]
1,Cc1nc(-c2ccccc2)c(-c2ccncc2)o1,94
2,CCC(=O)Nc1ccc2ncnc(Nc3cccc(Br)c3)c2c1,100
3,Cn1cnc2cc3c(Nc4cccc(Br)c4)ncnc3cc21,68
4,CC(C)n1cnc2/c(=N/c3cccc(Cl)c3)nc(NCCO)[nH]c21,47
5,Oc1c2ccccc2c2c3c(cccc13)N=N2,75
6,COc1cc2ncnc(Nc3ccc(O)c(Br)c3)c2cc1OC,72
7,N#C/C(=C(\N)Sc1ccc(N)cc1)c1ccccc1C(F)(F)F,90
8,CCOc1cc2ncnc(Nc3cccc(Br)c3)c2cc1OCC,33
9,O=C1NC(=O)c2c1c1c3ccccc3[nH]c1c1[nH]c3cc(Br)ccc3c21,116
10,CC#CC(=O)Nc1cc2c(Nc3ccc(F)c(Cl)c3)ncnc2cn1,84
11,NC(=O)c1ccc2[nH]c(-c3ccc(Oc4ccc(Cl)cc4)cc3)nc2c1,101
12,O=C(Nc1cccc(Nc2nccc(Nc3cccc(C(F)(F)F)c3)n2)c1)C1CC1,55
13,O=c1c2ccccc2[nH]c(=S)n1CCN1CCC(=C(c2ccc(F)cc2)c2ccc(F)cc2)CC1,89
14,Ic1cccc(CSc2nnc(-c3ccncc3)o2)c1,100
15,O=C1NC(=O)/C(=C/c2ccc3c(c2)OC(F)(F)O3)S1,78
16,Cc1ccc(NC2=CC(=O)c3sc(C)nc3C2=O)cc1,118
17,CC(=O)O/N=C1\C(=C2\C(=O)Nc3cc(Br)ccc32)Nc2ccccc21,81

# Biological target: MAP kinase-interacting serine/threonine-protein kinase 2 (Homo sapiens) (UniProt Q9HBH9)
# Settings: at 1 µM
# Sequence of MAP kinase-interacting serine/threonine-protein kinase 2 (Homo sapiens) (Q9HBH9 whole entry, looked up): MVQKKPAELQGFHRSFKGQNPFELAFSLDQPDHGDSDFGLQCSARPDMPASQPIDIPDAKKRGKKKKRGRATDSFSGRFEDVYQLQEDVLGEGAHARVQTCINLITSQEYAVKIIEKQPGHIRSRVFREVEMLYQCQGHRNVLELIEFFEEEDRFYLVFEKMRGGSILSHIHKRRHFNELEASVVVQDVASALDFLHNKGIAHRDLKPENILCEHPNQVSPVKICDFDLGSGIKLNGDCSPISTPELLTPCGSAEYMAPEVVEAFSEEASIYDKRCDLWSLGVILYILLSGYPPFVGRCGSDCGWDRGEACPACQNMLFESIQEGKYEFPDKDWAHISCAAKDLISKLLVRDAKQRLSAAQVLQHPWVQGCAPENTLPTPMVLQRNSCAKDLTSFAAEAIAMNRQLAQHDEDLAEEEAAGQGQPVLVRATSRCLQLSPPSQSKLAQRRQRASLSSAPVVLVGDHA
row,SMILES,residual activity [%]
1,CO[C@H]1C[C@@H]2CC[C@@H](C)[C@@](O)(O2)C(=O)C(=O)N2CCCC[C@H]2C(=O)O[C@H]([C@H](C)C[C@@H]2CC[C@@H](O)[C@H](OC)C2)CC(=O)[C@H](C)/C=C(\C)[C@@H](O)[C@@H](OC)C(=O)[C@H](C)C[C@H](C)/C=C/C=C/C=C/1C,105
2,Nc1nc(Nc2ccc(S(N)(=O)=O)cc2)nn1C(=S)Nc1c(F)cccc1F,6
3,O=C1NC(=O)/C(=C\c2ccc3nccnc3c2)S1,76
4,COc1ccc(CNc2nc(N(CCO)CCO)nc3c2ncn3C(C)C)cc1,99
5,COc1ccc(C(=O)Nc2sc3c(c2C(N)=O)CCCC3)cc1OC,99
6,O=C(Nc1cccc(Nc2cc(Nc3cccc(C(F)(F)F)c3)ncn2)c1)C1CC1,39
7,Oc1ccc(Nc2nc(-c3ccc(Cl)cc3)cs2)cc1,96
8,COc1ccc(OC)c2c(=S)c3ccccc3[nH]c12,97
9,O=C1Nc2cc(Br)ccc2/C1=C1/Nc2ccccc2/C1=N\O,62
10,Nc1cccc(-c2cc3c(Oc4cccc(O)c4)ncnc3[nH]2)c1,68
11,Oc1n[nH]c2nnc(-c3c(-c4ccccc4)nn4ccccc34)cc12,107
12,COc1cccc(-c2cc(=O)c3ccccc3o2)c1N,107
13,Cc1nc2cc3nc(-c4cccs4)cnc3cc2n1C,84
14,O=Nc1c(-c2c(O)[nH]c3ccccc23)[nH]c2ccccc12,62
15,O=C1c2ccccc2-[n+]2ccc3c([nH]c4ccccc43)c21,55
16,CNc1cc2c(Nc3cccc(Br)c3)ncnc2cn1,21
17,O=c1cc(-c2cccc3c2Sc2ccccc2S3)oc(N2CCOCC2)c1,100
18,C[C@@H](N)[C@H]1CC[C@H](C(=O)Nc2ccncc2)CC1,106

row,SMILES,residual activity [%]
1,Cc1nc(-c2ccccc2)c(-c2ccncc2)o1,106
2,CCC(=O)Nc1ccc2ncnc(Nc3cccc(Br)c3)c2c1,30
3,Cn1cnc2cc3c(Nc4cccc(Br)c4)ncnc3cc21,26
4,CC(C)n1cnc2/c(=N/c3cccc(Cl)c3)nc(NCCO)[nH]c21,95
5,Oc1c2ccccc2c2c3c(cccc13)N=N2,43
6,COc1cc2ncnc(Nc3ccc(O)c(Br)c3)c2cc1OC,10
7,N#C/C(=C(\N)Sc1ccc(N)cc1)c1ccccc1C(F)(F)F,102
8,CCOc1cc2ncnc(Nc3cccc(Br)c3)c2cc1OCC,21
9,O=C1NC(=O)c2c1c1c3ccccc3[nH]c1c1[nH]c3cc(Br)ccc3c21,48
10,CC#CC(=O)Nc1cc2c(Nc3ccc(F)c(Cl)c3)ncnc2cn1,101
11,NC(=O)c1ccc2[nH]c(-c3ccc(Oc4ccc(Cl)cc4)cc3)nc2c1,61
12,O=C(Nc1cccc(Nc2nccc(Nc3cccc(C(F)(F)F)c3)n2)c1)C1CC1,70
13,O=c1c2ccccc2[nH]c(=S)n1CCN1CCC(=C(c2ccc(F)cc2)c2ccc(F)cc2)CC1,112
14,Ic1cccc(CSc2nnc(-c3ccncc3)o2)c1,91
15,O=C1NC(=O)/C(=C/c2ccc3c(c2)OC(F)(F)O3)S1,109
16,Cc1ccc(NC2=CC(=O)c3sc(C)nc3C2=O)cc1,98
17,CC(=O)O/N=C1\C(=C2\C(=O)Nc3cc(Br)ccc32)Nc2ccccc21,101
